Experimental data taken from PubChem BioAssay AID1626 (SRMLSC, 2009).
In all, about 220,000 compounds went through this assay and about 2,000 (0.91%) were called active. Another 2% or so got no clear call; they are omitted. Only a sample is shown. Potency and affinity values are given separately. Unmarked numbers belong to inactive results. Rule as the data show it: inconclusive = inhibition above about 80% without an active follow-up result; inactive = below that; test concentration not stated here.

Experiment: M. tuberculosis H37Rv growth inhibitors, H37Rv strain (AID 1626);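 also: bacteria incubated seven days before Alamar blue readout; 0% = bacteria only wells and 100% = bacteria with antibiotic wells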
Conditions: active compounds read high, concentration not given here

**Q.** Which inhibition does the source give for Cc1ccc(C2NC(=O)CCC2[N+](=O)[O-])cc1 (stereo not drawn) here?
**A.** 1.52%

**Q.** For NS(=O)(=O)c1ccc(NC(=O)C(Sc2ccccc2)c2ccccc2)cc1 (stereo not drawn), which inhibition is on record?
**A.** 2.33%

**Q.** For COc1cccc(CNC(=O)c2ccc3nc[nH]c3c2)c1, which inhibition is on record?
**A.** -1.98%

**Q.** With O=C(COc1ccc(Br)cc1)NCc1cn2ccccc2n1 as the molecule, how does the inhibition read?
**A.** -2.73%

**Q.** For NC1=NC(=O)/C(=C\C=C\c2ccccc2)S1, which inhibition is on record?
**A.** 2.56%

**Q.** Which inhibition does the source give for CCCOc1ccc(/C=N/NC(=O)C(C)Sc2ccccn2)cc1OCC (stereo not drawn) here?
**A.** 4.45%

**Q.** Which inhibition does the source give for Cc1cccc(/C=C2\CS/C(=C\c3cccc(C)c3)C2=O)c1 here?
**A.** -5.7%

**Q.** Which inhibition does the source give for COc1cccc(/C=c2\s/c(=C\C(=O)C(C)(C)C)[nH]c2=O)c1 here?
**A.** 8.13%

**Q.** With Cc1cc(NC(=O)C(=O)c2cn(C)c3ccccc23)no1 as the molecule, how does the inhibition read?
**A.** -4.05%

**Q.** Which inhibition does the source give for CCC(=O)Nc1cccc(C2=NOC3(C2)C[C@@H](C(N)=O)N(C(=O)C2(C)CC2)C3)c1 (stereo partly drawn) here?
**A.** -7.53%

**Q.** With O=C(COC(=O)c1ccc(Br)cc1)NCCN1C(=O)CSC1=O as the molecule, how does the inhibition read?
**A.** -0.22%

**Q.** With O=C(CN1C(=O)c2cccc3cccc1c23)Nc1ccccc1C(=O)NCc1ccco1 as the molecule, how does the inhibition read?
**A.** -8.25%

**Q.** For COc1ccc(C2C(C(=O)Nc3ccc4c(c3)OCCO4)c3ccccc3C(=O)N2C)cc1 (stereo not drawn), which inhibition is on record?
**A.** -5.2%

**Q.** With CC1=C(C(=O)Nc2ccccc2C)C(c2cccs2)NC(=S)N1 (stereo not drawn) as the molecule, how does the inhibition read?
**A.** -1.29%

**Q.** For O=S(=O)(c1ccc(F)cc1)c1snnc1-c1ccccc1, which inhibition is on record?
**A.** -0.36%

**Q.** For O=S(=O)(c1ccc(Cl)cc1)c1snnc1-c1ccccc1, which inhibition is on record?
**A.** -9.09%

**Q.** With O=C(CNC(=S)N(Cc1ccccc1F)C1CCCCC1)NC1CC1 as the molecule, how does the inhibition read?
**A.** -3.6%

**Q.** Which inhibition does the source give for O=C(Nc1ccc2sccc2c1)c1ccc(Cl)s1 here?
**A.** 59.4%

**Q.** Which inhibition does the source give for Cc1ccc(/C=C/C(=O)Nc2ccc([N+](=O)[O-])cc2)o1 here?
**A.** 6.87%

**Q.** With O=C(O)/C=C/c1ccc([N+](=O)[O-])o1 as the molecule, how does the inhibition read?
**A.** 7.14%

**Q.** For CCOC(=O)/C=c1\s/c(=C(\C#N)C(N)=O)n(-c2ccccc2)c1=O, which inhibition is on record?
**A.** 2.26%

**Q.** With COc1cc(/C=N/NC(=O)c2cnccn2)cc(OC)c1OC as the molecule, how does the inhibition read?
**A.** -6.81%

**Q.** Which inhibition does the source give for CC1(C)CCCC2=C1CC1C(=O)N(N)C(=O)C1C2 (stereo not drawn) here?
**A.** 2.05%

**Q.** For Cc1ccc(Nc2ccccc2)cc1, which inhibition is on record?
**A.** 6.23%

**Q.** Which inhibition does the source give for Cc1ccc(Nc2ccc(C(=O)O)cc2N)cc1 here?
**A.** -7.86%

**Q.** Which inhibition does the source give for Nc1ccccc1Nc1cccc(C(F)(F)F)c1 here?
**A.** 6.41%

**Q.** For COc1ccc(Nc2cccccc2=O)cc1, which inhibition is on record?
**A.** 1.3%

**Q.** For c1ccc(Nc2cccc3c(Nc4ccccc4)cccc23)cc1, which inhibition is on record?
**A.** -3.47%

**Q.** For COc1ccc(Nc2ccc(OC)cc2)cc1, which inhibition is on record?
**A.** 47%

**Q.** Which inhibition does the source give for FC(F)(F)c1nc2ccccc2nc1N/N=C/c1c(Cl)cccc1Cl here?
**A.** 9.85%

**Q.** With COCCN(C(=S)Nc1ccc(C)cc1C)C(C)c1ccco1 (stereo not drawn) as the molecule, how does the inhibition read?
**A.** -7%

**Q.** With CSc1ncccc1C(=O)OCC(=O)c1ccccc1Br as the molecule, how does the inhibition read?
**A.** -4.85%

**Q.** For CCOC(=O)c1cc(NC(=O)N2CCOCC2)c(C)nc1C, which inhibition is on record?
**A.** -1.72%

**Q.** For CC(C)CNc1cc(N2CCCC2)ccc1[N+](=O)[O-], which inhibition is on record?
**A.** 4.85%

**Q.** Which inhibition does the source give for CCCCCSc1nc2c(c(=O)[nH]c(=O)n2C)n1C here?
**A.** 11.1%

**Q.** With C/C(=C\C(=O)c1ccc(Br)cc1)NCc1ccc(C)cc1 as the molecule, how does the inhibition read?
**A.** 4.34%

**Q.** Which inhibition does the source give for CCOc1cc(S(=O)(=O)N2CCOCC2)ccc1F here?
**A.** -1.04%

**Q.** For CC(C)[C@H](NS(=O)(=O)/C=C/c1ccccc1)C(=O)OCC(=O)NC(N)=O, which inhibition is on record?
**A.** 0.26%

**Q.** Which inhibition does the source give for CC(Cn1cnc2ccccc21)C(=O)O (stereo not drawn) here?
**A.** -0.91%

**Q.** With Cc1cc(C)c(C(=O)Nc2ccc(C)c(C)c2)c(CC(C)(C)C(=O)O)c1 as the molecule, how does the inhibition read?
**A.** -5.76%

**Q.** For CC(NC(=O)COC(=O)/C=C/c1cccc(C(F)(F)F)c1)c1ccccc1 (stereo not drawn), which inhibition is on record?
**A.** 5.27%

**Q.** With O=C1N=C(N2CCN(c3ccccc3)CC2)SC1Cc1ccccc1 (stereo not drawn) as the molecule, how does the inhibition read?
**A.** 1.7%

**Q.** For O=C(Nc1ccccc1)N1CCCC1c1cccs1 (stereo not drawn), which inhibition is on record?
**A.** -1.63%

**Q.** Which inhibition does the source give for Cc1ccc2nc(-c3ccc(SCC(=O)Nc4nc(C)cs4)nc3)[nH]c2c1 here?
**A.** 0.98%

**Q.** With Cc1cc2nc(-c3ccc(SCC(=O)NC(C)C)nc3)[nH]c2cc1C as the molecule, how does the inhibition read?
**A.** 1.74%

**Q.** With Cc1nc(NC(=O)CSc2ccc(-c3nc4ccccc4[nH]3)cn2)sc1C as the molecule, how does the inhibition read?
**A.** -0.38%

**Q.** Which inhibition does the source give for Cc1ccc2nc(-c3ccc(SCC(=O)O)nc3)[nH]c2c1 here?
**A.** 4.36%

**Q.** Which inhibition does the source give for CCc1nnc(NC(=O)CSc2ccc(-c3nc4ccccc4[nH]3)cn2)s1 here?
**A.** -3.06%

**Q.** For CC(=O)CSc1ccc(-c2nc3cc(C)c(C)cc3[nH]2)cn1, which inhibition is on record?
**A.** 11.7%

**Q.** For Cc1ncoc1C(=O)N1CCc2c([nH]c3ccccc23)C1C1CCCCC1 (stereo not drawn), which inhibition is on record?
**A.** 11.8%

**Q.** For CC(CS(=O)(=O)c1cccc2cccnc12)N1CCCCC1 (stereo not drawn), which inhibition is on record?
**A.** 2.17%

**Q.** With CCNc1nc(NCc2ccccc2)nc(SCC(N)=O)n1 as the molecule, how does the inhibition read?
**A.** 78.2%

**Q.** Which inhibition does the source give for COc1ccc(NC(=O)Nc2sc(=S)n(C)c2C)cc1 here?
**A.** -3.18%

**Q.** For CCOc1nc(-c2ccc(OC)cc2)ccc1-c1noc(C)n1, which inhibition is on record?
**A.** 6.32%

**Q.** Which inhibition does the source give for Cc1nn(-c2ccccc2)c(N2CCCC2)c1/C=N/NC(=O)C1CC1 here?
**A.** 1.71%

**Q.** For COC(=O)C1=C(C)NC(=O)CC1c1ccc(F)c(Br)c1 (stereo not drawn), which inhibition is on record?
**A.** 13.5%

**Q.** Which inhibition does the source give for CCN(c1ccccc1)S(=O)(=O)c1ccc(C(=O)OC(C)C(=O)NCCC2=CCCCC2)cc1 (stereo not drawn) here?
**A.** 0.82%

**Q.** For COc1ccc(C(C(=O)NC2CCCCC2)N(C(=O)c2sc(C)nc2C)c2ccc(OC)cc2)cc1 (stereo not drawn), which inhibition is on record?
**A.** 78.9%

**Q.** With COc1ccc(C(C(=O)NC2CCCCC2)N(C(=O)c2sc(C)nc2C)c2ccccc2)cc1 (stereo not drawn) as the molecule, how does the inhibition read?
**A.** 1.23%

**Q.** For COc1ccc(C(C(=O)NC2CCCCC2)N(C(=O)c2ccccn2)c2cccnc2)cc1 (stereo not drawn), which inhibition is on record?
**A.** -6.78%

**Q.** For COc1ccc(N(C(=O)c2cnccn2)C(C(=O)NC2CCCCC2)c2ccc(O)cc2)cc1 (stereo not drawn), which inhibition is on record?
**A.** 4.1%

**Q.** With O=C(O)c1cccc(NC(=O)c2ccc(Cl)c(S(=O)(=O)N3CCCCCC3)c2)c1 as the molecule, how does the inhibition read?
**A.** -5.92%

**Q.** Which inhibition does the source give for CCOc1ncccc1C(=O)OCc1ccc(C#N)cc1 here?
**A.** 4.57%
